Source: PubChem BioAssay AID2314 (National Center for Advancing Translational Sciences (NCATS), 2010)
In all, about 300,000 compounds went through this assay and about 37,000 (12%) were called active. No stated cut-off is given here; in the data, active means max response mostly above about 13% (no sharp cut-off); inactive means mostly below about 14%. For the sample, actives were picked, then their nearest neighbours and some compounds at random.

Experiment: Cycloheximide Counterscreen for Small Molecule Inhibitors of Shiga Toxin; further: read at 38.3 µM for the half of the compounds with a filed dose; 0% is about no effect
Conditions: cell reporter, cycloheximide protein synthesis inhibition counterscreen; active compounds read high

Row | Compound | max response
1 | CC(C)c1ccc(OCC(O)CN2CCN(c3ccccn3)CC2)cc1 (stereo not drawn) | -1.42% (inactive)
2 | O=C(NN1C(=O)C2C(C1=O)C1C=CC2C12CC2)c1ccccc1Cl (stereo not drawn) | 0.62% (inactive)
3 | COc1cccc(CNS(=O)(=O)c2cc3c(cc2C)n(C)c(=O)c(=O)n3C)c1 | -2.63% (inactive)
4 | Cc1ccc(CC2CC(=O)N(c3cc(C)ccc3C)C2=O)cc1 (stereo not drawn) | -1.67% (inactive)
5 | Cc1ccccc1C(=O)Nc1ccc(N2CCCCCC2)cc1 | 19% (active)
6 | Cc1cc(NC(=O)CSc2nc3c(cc2C#N)CCCCC3)no1 | 14.6% (active)
7 | CN(C)S(=O)(=O)c1ccc(N/C=C(\[N+](=O)[O-])S(=O)(=O)c2ccccc2)cc1 | -2.27% (inactive)
8 | O=C(Cc1ccc(-n2c(=O)c3sccc3n(Cc3ccc(F)cc3)c2=O)cc1)NCc1ccco1 | -2.83% (inactive)
9 | Cc1ccc(C)n1NC(=O)c1ccc([N+](=O)[O-])cc1 | -0.957% (inactive)
10 | O=C(CC(n1cncn1)C(Cl)(Cl)Cl)c1ccc([N+](=O)[O-])cc1 (stereo not drawn) | -2.22% (inactive)
11 | CC(C)(C)c1cnnn1-c1ccc([N+](=O)[O-])cc1 | 6.21% (inactive)
12 | O=C(Nc1nnc(SCc2ccc(Cl)cc2Cl)s1)C1COc2ccccc2O1 (stereo not drawn) | -3.01% (inactive)
13 | COc1ccc(C(=O)Nc2ccccc2C(=O)N/N=C/c2ccc(O)c(OC)c2)cc1 | -7.9% (inactive)
14 | COc1cccc(C(C(=O)NC2CCCC2)N(C(=O)c2ccco2)c2cccc(C(C)=O)c2)c1OC (stereo not drawn) | 3.33% (inactive)
15 | O=C(/C(=C/c1cccc(Cl)c1)c1nc2ccccc2[nH]1)c1ccccc1 | 46.6% (active)
16 | O=C(NCC(=O)N1CCN(c2ccccc2O)CC1)c1ccc2ccccc2c1 | 1.36% (inactive)
17 | CSc1nc(-c2ccco2)nn1C(=O)CCc1ccccc1 | -3.44% (inactive)
18 | O=c1[nH]c(CN2CCN(S(=O)(=O)c3ccc4c(c3)OCCO4)CC2)nc2sc3c(c12)CCCC3 | -1.21% (inactive)
19 | C/C(=N\Nc1ncc(Cl)cc1Cl)c1ccc(S(=O)(=O)NCc2ccco2)cc1 | 113% (active)
20 | Cc1nn(C(=O)c2ccoc2C)c(N)c1-c1ccccc1 | 53.9% (active)
21 | Cc1cccc2[nH]c(CN(C)C(=O)C3CCC(=O)N(CCc4ccccc4)C3)nc12 (stereo not drawn) | -2.09% (inactive)
22 | CCN(CC)C(=O)Oc1ccc(OC(=O)N(CC)CC)cc1 | 19% (inactive)
23 | Oc1ccc(N=Cc2c(O)ccc3ccccc23)cc1 | 4.29% (inactive)
24 | COc1ccc2nc(C)cc(Nc3cccc(C(=O)O)c3)c2c1 | -4.02% (inactive)

Row | Compound | max response
25 | CCOC(=O)C1C(c2ccc(Cl)cc2)NC(=S)NC1(O)C(F)(F)F (stereo not drawn) | -4.55% (inactive)
26 | CCOC(=O)c1cc(Sc2ccccc2N)cc(C(=O)OCC)n1 | -2.14% (inactive)
27 | COc1ccccc1NC(=O)c1ccc(N2CC3CC(C2)c2cccc(=O)n2C3)c(NC(=O)c2cccnc2)c1 (stereo not drawn) | -5.5% (inactive)
28 | CC(C)CC(=O)NC(=S)Nc1ccc(F)cc1F | 23.2% (active)
29 | CCOc1ccc2nc(N(CCCN(C)C)C(=O)c3ccc(C(=O)c4ccccc4)cc3)sc2c1 | -2.35% (inactive)
30 | Cc1ccc(C(=O)Cc2nnc(C)s2)cc1 | 43.7% (active)
31 | CCc1ccc(-c2nnn(Cc3nn[nH]n3)n2)cc1 | -4.49% (inactive)
32 | Cc1ccc(C(=O)Oc2ccc(C(=S)N3CCOCC3)cc2)cc1 | -3.19% (inactive)
33 | N#CC1=C(N)Oc2c(c(=O)oc3ccccc23)C1c1ccccc1OC(=O)c1cccs1 (stereo not drawn) | 1.47% (inactive)
34 | O=C(C[n+]1cc(Br)cc2ccccc21)c1ccc(F)cc1 | 3.72% (inactive)
35 | Clc1cccc(Cl)c1Cn1nnc(-c2cccs2)n1 | 1.15% (inactive)
36 | CCc1ccc(-c2cc(C(=O)NN3CCN(C)CC3)c3ccccc3n2)cc1 | 21.6% (active)
37 | CCOc1ccccc1Nc1ccc(C(=O)O)cc1[N+](=O)[O-] | -4.22% (inactive)
38 | COc1ccc(S(=O)(=O)N2CCOCC2)cc1C(=O)NC1CCCCC1 | -2.56% (inactive)
39 | COc1ccc(OCc2nnc3n2N=C(c2ccccc2)C(CC(=O)O)S3)cc1 (stereo not drawn) | -4.15% (inactive)
40 | CN(C)c1ccc(NC(=S)N(CCc2ccccc2)C2CC(=O)N(c3c(Cl)cccc3Cl)C2=O)cc1 (stereo not drawn) | 9.01% (inactive)
41 | CCN(Cc1ccncc1)C(=O)CCc1ccccc1 | -2.09% (inactive)
42 | COc1cccc(C(=O)NNC(=O)c2cccc(F)c2)c1 | 26.6% (active)
43 | O=C(c1cncc(Br)c1)N1CCN(c2ccc([N+](=O)[O-])cc2)CC1 | -2.1% (inactive)
44 | CC(=O)NCCc1nc2cc(NC(=O)c3ccccc3)ccc2n1C | 20.2% (inactive)
45 | O=C(Cc1cccs1)Nc1nnc(SCc2ccc(F)cc2)s1 | -3.78% (inactive)
46 | OCC1(Cc2ccccc2)CCN(Cc2cc3ccccc3o2)CC1 | 1.07% (inactive)
47 | Cc1ccc(CN2CCC(N3CCC(C(=O)NCC4CCCO4)CC3)CC2)o1 (stereo not drawn) | 4.92% (inactive)
48 | CN(Cc1ccccc1)C(=O)C(=O)c1cn(CC(=O)N2CCCC2)c2ccccc12 | -3.43% (inactive)

Row | Compound | max response
49 | Cc1nn(C)cc1/C=N/NC(=O)c1sc2ccccc2c1Cl | 4.94% (inactive)
50 | COc1ccccc1N1CCN(S(=O)(=O)c2ccc(Cl)cc2)CC1 | -4.44% (inactive)
51 | COc1ccnc2c1c(=O)n(Cc1cccc(F)c1)c(=O)n2C | 6.46% (inactive)
52 | O=C(COc1ncnc2c(Cl)cc(Cl)cc12)N1CCN(S(=O)(=O)c2ccccc2)CC1 | 4.8% (inactive)
53 | O=C(Nc1ccc(S(=O)(=O)N2CCCCC2)cc1)C1CC(=O)N(c2ccc(F)cc2)C1 (stereo not drawn) | -1.91% (inactive)
54 | N#Cc1ccc(CSc2nnc3ccccn23)cc1 | 5.39% (inactive)
55 | O=C(COc1ccc2c(c1)CCC2)N1CCN(c2ccc(F)cc2)CC1 | -1.09% (inactive)
56 | COc1ccc(C)cc1N(CC(=O)NC(C)c1ccccc1)S(C)(=O)=O (stereo not drawn) | 5.61% (inactive)
57 | Cc1ccc(Nc2nc(-c3sc(NC(=O)c4ccccc4)nc3C)cs2)cc1 | 8.35% (inactive)
58 | COc1cc2c(cc1OC)CN(C(=O)c1cc(S(=O)(=O)N3CCCCC3)ccc1Cl)CC2 | 11.1% (inactive)
59 | COCCOC(=O)c1c(C)oc2cc(Br)c(OCC(N)=O)cc12 | -1.75% (inactive)
60 | Cc1ccc(-c2nc3ccccc3[nH]2)cc1NC(=O)c1sc2ccccc2c1Cl | -0.874% (inactive)
61 | O=[N+]([O-])c1ccc(Oc2ccc(F)cc2Br)c2ccncc12 | -2.77% (inactive)
62 | Cc1cccc(-c2nc3ccc(C(=O)NCCN4CCN(C)CC4)cc3nc2-c2cccc(C)c2)c1 | -13.3% (inactive)
63 | CCN(CC)N=Nc1cccc(NC(C)=O)c1 | 15.1% (active)
64 | O=C(O)c1cc(S(=O)(=O)N(Cc2ccccc2)c2cccc(C(F)(F)F)c2)ccc1Cl | -2.82% (inactive)
65 | S=C(NCc1ccco1)Nc1ccc2c(c1)OCCO2 | 69.9% (active)
66 | O=C(NCCCN1CCN(c2ccc(F)cc2)CC1)Nc1ccc([N+](=O)[O-])cc1 | 5.85% (inactive)
67 | COc1ccc(N(Cc2ccc(N(C)C)cc2)C(=O)c2ccc(S(C)(=O)=O)cc2)cc1 | -1.82% (inactive)
68 | CCN(CC)c1ccc2c(Nc3ccccc3)c(C=O)c(=O)oc2c1 | 17.7% (active)
69 | COc1ccc(-n2cnc3cc(C(=O)NC4CCCC4)ccc32)cc1 | -1.06% (inactive)
70 | COc1cccc(Nc2nnc(SCC(=O)N3CC(=O)Nc4ccccc43)s2)c1 | -2.67% (inactive)
71 | Cc1c(CCC(=O)O)c(=O)oc2c(C)c(OCc3ccccc3Cl)ccc12 | 1.9% (inactive)
72 | O=P(O)(CN1CCCCCC1)C1Cc2ccccc2C1 | -0.763% (inactive)

Row | Compound | max response
73 | CC(C)C(=O)NCC(c1cccs1)S(=O)(=O)c1ccc(F)cc1 (stereo not drawn) | -4.81% (inactive)
74 | CC(=O)Nc1ccc(N2C(=O)CC(Sc3nccc(C)n3)C2=O)cc1 (stereo not drawn) | -0.348% (inactive)
75 | CCOc1ccc(NC(=O)N(CCC(C)C)C(C)c2ccco2)cc1 (stereo not drawn) | 8.57% (inactive)
76 | O=C1c2ccccc2C(=O)N1CCc1nn[nH]n1 | -3.78% (inactive)
77 | O=C(/C=C/c1ccc(OCc2c(F)cccc2Cl)cc1)N1CCOCC1 | 27.3% (active)
78 | O=C1C(C=NCC2CCCO2)=C(O)c2ccccc21 (stereo not drawn) | 32.1% (active)
79 | COc1cc(OC)c2c(C)cc(=O)oc2c1C(CCN1CCCCC1)c1ccc(N(C)C)cc1 (stereo not drawn) | -1.45% (inactive)
80 | CCn1c(SCC(=O)Nc2nc3ccc(OC)cc3s2)nnc1-c1ccoc1C | 23.1% (active)
81 | COc1ccc(C2=Nn3c(nnc3-c3ccccc3O)SC2)cc1 | 38.9% (active)
82 | CC(C)CN(CC(C)C)C(=O)CN1c2cccc3cccc(c23)S1(=O)=O | 0.92% (inactive)
83 | CCCN1C(=O)C(Cc2nc3ccccc3c(=O)n2-c2ccccc2)c2cc(C)ccc21 (stereo not drawn) | -6.23% (inactive)
84 | CCOc1ccc(N(CC(=O)Nc2ccccc2F)S(=O)(=O)c2c(C)[nH]c(=O)[nH]c2=O)cc1 | 9.46% (inactive)
85 | Cc1ccc(SCC(CC(C)C)N2CCN(CCc3ccccc3)CCC2=O)cc1 (stereo not drawn) | 40% (active)
86 | CCOC(=O)/C(=C\c1ccc([N+](=O)[O-])cc1)C(=O)c1cc(C(C)=O)c(Nc2ccccc2)s1 | -4.46% (inactive)
87 | Cc1sc(NC(=O)C2C3CCC(O3)C2C(=O)O)c(C(=O)OC(C)C)c1-c1ccc(Cl)cc1 (stereo not drawn) | -2.64% (inactive)
88 | O=C(NCc1ccccc1Cl)C1CCN(c2ncnc3c2nc2n3CCCCC2)CC1 | 17% (inactive)
89 | Cc1ccc(S(=O)(=O)N(C)CC(=O)NCCc2c[nH]c3ccccc23)cc1 | 0.209% (inactive)
90 | O=C(COC(=O)/C=C/c1ccc2c(c1)OCO2)NC1CCS(=O)(=O)C1 (stereo not drawn) | 2.81% (inactive)
91 | Cc1cc(Cl)c2oc(C(=O)NC(C)c3ccncn3)c(C)c2c1 (stereo not drawn) | 6.71% (inactive)
92 | CC(=O)Oc1ccc2c(C)c(CC(C)O)c(=O)oc2c1 (stereo not drawn) | -8.36% (inactive)
93 | Cc1ccc(NC(=O)CSc2nn3c(=O)c(C)nnc3s2)cc1Cl | 8.05% (inactive)
